# Results filed as inconclusive are left out. Where a call stands in place of a potency, no number is given. Calls of active or inactive are those of the source. Calls come from the whole dose curve; as a rule, active = well fitted curve in the direction sought with a large enough effect; inconclusive = small, poorly fitted or top-dose-only effect, or another doubt; inactive = no such curve, though single readings can be large; an effect the other way counts as inactive or inconclusive.
# Columns and labels:
# [1] = qHTS assay for measurement of the activity of small molecule inhibitors on Zika virus induced Caspase-3 activity in human astrocytoma cells (AID 1224859)
# Method in brief: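 In SNB-19 cells plated at 250 cells/well and grown 16-20 h, compounds were applied 1 h before ZIKV (2 FFU/cell). Six hours later caspase-3/7 luminescence was recorded.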
# [2] = qHTS assay to identify small molecule inhibitors of chordoma cells - UCH-1 (AID 1259355); note: nearly all actives have a fitted effect of over 55% in size
# Method in brief: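 800 cells/well, overnight attach; compounds pinned at 15 concs, then auranofin/camptothecin/doxorubicin/rubitecan/topotecan combo added; 48hr 37 C, 5% CO2; CellTiter-Glo, 30min RT, luminescence.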
# [3] = qHTS Screen of the MIPE 4.0 Collection Against Ewings Sarcoma (TC71) (AID 1259253); note: nearly all actives have a fitted effect of over 40% in size; note: potency is the fitted concentration of half-maximal effect
# Method in brief: (§1)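 CellTiter-Glo luminescence after 48 h compound exposure (titration) gave viability; percent activity used DMSO-treated cells as no inhibition and medium-only wells as full inhibition. Cells grown in RPMI/5% FBS, dosed 4 h post-seeding.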
# [4] = qHTS Screen of the MIPE 4.0 Collection Against Ewings Sarcoma (EW8) (AID 1259255); note: nearly all actives have a fitted effect of over 35% in size; note: potency is the fitted concentration of half-maximal effect
# Method in brief: as §1
# [5] = qHTS Screen of the MIPE 4.0 Collection Against Ewings Sarcoma (TC32) (AID 1259256); note: nearly all actives have a fitted effect of over 45% in size; note: potency is the fitted concentration of half-maximal effect
# Method in brief: as §1
# [6] = qHTS Screen of the MIPE 4.0 Collection Against Ewings Sarcoma (RDES) (AID 1259252); note: nearly all actives have a fitted effect of over 35% in size; note: potency is the fitted concentration of half-maximal effect
# Method in brief: as §1
# [7] = Identifying Small Molecule Inhibitors of Pancreatic Cancer Stem Cells (SN12C, Adherent) (AID 1259358);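 note: potency is the fitted concentration of half-maximal effect; cell survival measured after 48 h of compound exposure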
# Method in brief: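 Cytotoxicity read by CellTiter-Glo luminescence after 48 h compound exposure at 37C; percent activity scaled between DMSO-treated cells and cell-free wells. Spheroid formats used cells pre-formed 14 days in stem cell media on hydrogel.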
# [8] = Identifying Small Molecule Inhibitors of Pancreatic Cancer Stem Cells (SN12C, Spheroid) (AID 1259360); settings: Potency: SN12C spheroid viability; note: potency is the fitted concentration of half-maximal effect
# Method in brief: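 Viability is scored by CellTiter-Glo luminescence 48 h after dosing, expressed as percent activity against vehicle and no-cell references. Spheroid formats rely on cells cultured 14 days in stem cell media beforehand.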
compound,measurement,setting,value
Clc1cc(Cl)cc(CNc2ncncc2-c2ccc3c(c2)OCO3)c1,Potency,[1],inactive
O=c1cc(-c2cccc3c2Sc2ccccc2S3)oc(N2CCOCC2)c1,Potency,[1],inactive
CON=C(C(=O)N[C@@H]1C(=O)N2C(C(=O)OCOC(=O)C(C)(C)C)=C(C=Cc3scnc3C)CS[C@H]12)c1csc(N)n1,Potency,[1],inactive
Cc1cccc(Nc2nc(-c3ccncc3)cs2)c1,Potency,[1],inactive
CC(C)C[C@H](CC(=O)O)C(=O)N[C@@H](Cc1c[nH]c2ccccc12)C(=O)N[C@@H](C)c1ccccc1,Potency,[1],inactive
O=C1NC(=O)C(=Cc2ccc3c(c2)OC(F)(F)O3)S1,Potency,[1],inactive
CO[C@H]1C[C@@H]2CC[C@@H](C)[C@@](O)(O2)C(=O)C(=O)N2CCCC[C@@H]2C(=O)O[C@H]([C@H](C)C[C@@H]2CC[C@H](OC(=O)C(C)(CO)CO)[C@H](OC)C2)CC(=O)[C@H](C)C=C(C)[C@@H](O)[C@@H](OC)C(=O)[C@H](C)C[C@H](C)C=CC=CC=C1C,Potency,[1],inactive
NC(=O)c1cccc(-c2cc(Nc3ccc(OC(F)(F)F)cc3)ncn2)c1,Potency,[1],inactive
NC(CO)(CO)CCc1ccc(Sc2cccc(OCc3ccccc3)c2)cc1Cl,Potency,[1],inactive
CC(C)n1cnc2c(NCCCCCCNC(=O)OC(C)(C)C)nc(NCCO)nc21,Potency,[1],inactive
C=CCc1ccc(O)c(-c2ccc(O)c(CC=C)c2)c1,Potency,[1],inactive
COCCCCC(=NOCCN)c1ccc(C(F)(F)F)cc1,Potency,[1],inactive
OC[C@H]1O[C@@H](Oc2cc(O)cc(C=Cc3ccc(O)cc3)c2)[C@H](O)[C@@H](O)[C@H]1O,Potency,[1],inactive
CCN(CC)CCOc1ccc(C(=C(Cl)c2ccccc2)c2ccccc2)cc1,Potency,[1],inactive
COc1ccc2c(Oc3ccc(NC(=O)c4c(C)n(CC(C)(C)O)n(-c5ccccc5)c4=O)cc3F)ccnc2c1,Potency,[1],inactive
CC/C(=C(\c1ccccc1)c1ccc(OCCN(C)C)cc1)c1ccccc1,Potency,[1],inactive
CO[C@H]1C[C@@H]2CC[C@@H](C)[C@@](O)(O2)C(=O)C(=O)N2CCCC[C@@H]2C(=O)O[C@H]([C@H](C)C[C@@H]2CC[C@H](OP(C)(C)=O)[C@H](OC)C2)CC(=O)[C@H](C)C=C(C)[C@@H](O)[C@@H](OC)C(=O)[C@H](C)C[C@H](C)C=CC=CC=C1C,Potency,[1],inactive
Cc1c[nH]c(C=C2C(=O)Nc3ccccc32)c1CCC(=O)O,Potency,[1],inactive
CC(C)C(=O)Nc1ncc(-c2cc(C(F)F)nn2-c2c(Cl)cccc2Cl)s1,Potency,[1],inactive
CS(=O)(=O)N(Cc1ccco1)CC(O)Cn1c2ccccc2c2ccccc21 (stereo not given),Potency,[1],inactive
COCCOc1nc(-c2ccc(Cl)c(Cl)c2)n(-c2ccc(NC(=O)CCl)cc2)n1,Potency,[1],inactive
COCCOC(=O)C1=C(C)NC2=C(C(=O)CC(c3ccccc3OC)C2)C1c1cccc(O)c1 (stereo not given),Potency,[1],inactive
Cc1ccc(C(C)(O)c2nc3ccccc3s2)c(C)c1 (stereo not given),Potency,[1],inactive
Cc1ccc([C@@H]2O[C@H](CO)[C@@H](O)[C@H](O)[C@@H]2O)cc1Cc1ccc(-c2ccc(F)cc2)s1,Potency,[1],inactive
COc1ccc(-c2nc(N3CCOCC3)c3sc(CN(C)c4ncc(C(=O)NO)cn4)cc3n2)cn1,Potency,[1],inactive
NC(=O)NN=Cc1ccc([N+](=O)[O-])o1,Potency,[1],inactive
Oc1ccc(C2CCN(c3ccnc4ccccc34)CC2)cc1O,Potency,[1],inactive
Cc1ccc(Nc2cc(-c3cccc(N4C(=O)c5ccccc5C4=O)c3)ncn2)cc1NS(C)(=O)=O,Potency,[1],inactive
c1cc(-c2sc(-c3ccncc3)c(-c3ccncc3)c2-c2ccncc2)ccn1,Potency,[1],inactive
C[C@H](NC(=O)c1sccc1OCc1ccc(Cl)cc1)c1ccccc1,Potency,[1],inactive
CC=CCC=CCCC(=O)[C@H]1O[C@@H]1C(N)=O,Potency,[1],inactive
CC1(C)CCC[C@@]2(C)[C@@H]1CC[C@@]1(C)OC(=O)C[C@H]21,Potency,[1],inactive
COC[C@@H](c1ccc(C(F)(F)F)cc1)N1CCN(C2(C)CCN(C(=O)c3c(C)ncnc3C)CC2)C[C@H]1C,Potency,[1],inactive
COc1cc(NC(=O)c2ccc(-c3ccc(Cl)cc3)o2)cc(OC)c1,Potency,[1],inactive
Cc1ccc(F)c(NC(=O)Nc2ccc(-c3cccc4[nH]nc(N)c34)cc2)c1,Potency,[1],inactive
CCC(=O)NC[C@H](Cc1ccc(OCCc2nc(-c3ccccc3)oc2C)cc1)NC(C)=CC(=O)c1ccc(C(F)(F)F)cc1,Potency,[1],inactive
CCn1cc(C(=O)O)c(=O)c2ccc(C)nc21,Potency,[2],inactive
NC[C@@H]1O[C@@H](O[C@H]2[C@@H](O)[C@H](O[C@@H]3[C@@H](O)[C@@H](N)C[C@H](N)[C@H]3O[C@H]3O[C@H](CN)[C@@H](O)[C@@H](O)[C@H]3N)O[C@H]2CO)[C@H](N)[C@@H](O)[C@@H]1O,Potency,[1],inactive
same,Potency,[3],inactive
same,Potency,[4],inactive
C[C@]12CCC3c4ccc(O)cc4CCC3C1CCC2=O (stereo not given in full),Potency,[1],inactive
same,Potency,[3],14.8 µM (active)
same,Potency,[5],6.62 µM (active)
Cc1ccn(-c2ccc(-c3ncco3)cc2)c(=O)c1-c1ccc2nc(N)ncc2c1,Potency,[1],inactive
same,Potency,[3],16.6 µM (active)
same,Potency,[5],3.72 µM (active)
CC(=O)Oc1cc2c(s1)CCN(C(C(=O)C1CC1)c1ccccc1F)C2 (stereo not given),Potency,[1],inactive
same,Potency,[6],2.35 µM (active)
same,Potency,[4],3.72 µM (active)
same,Potency,[5],2.96 µM (active)
NC(=O)c1ccc2nc(-c3ccc(Oc4ccc(Cl)cc4)cc3)[nH]c2c1,Potency,[1],inactive
same,Potency,[3],0.526 µM (active)
Cn1cc(C=C2C(=O)Nc3cccnc32)c2ccccc21,Potency,[1],inactive
same,Potency,[3],inactive
same,Potency,[5],inactive
Nc1ncnc2c1nc(Cl)n2[C@@H]1O[C@H](CO)[C@@H](O)[C@@H]1O,Potency,[1],inactive
same,Potency,[3],26.4 µM (active)
same,Potency,[5],20.9 µM (active)
COC1CCC(N(C(=O)C2CCC(C)CC2)c2cc(C3=CCCCC3)sc2C(=O)O)CC1 (stereo not given),Potency,[1],inactive
same,Potency,[3],20.9 µM (active)
same,Potency,[5],inactive
Cc1ccccc1C(C(=O)NC1CCCCC1)N(C(=O)Cn1ccnc1C)c1cccc(F)c1 (stereo not given),Potency,[1],inactive
same,Potency,[6],inactive
same,Potency,[4],inactive
same,Potency,[5],8.33 µM (active)
CO[C@H]1C=CC=C(C)C(=O)NC2=CC(=O)C(NCCN(C)C)=C(C[C@@H](C)C[C@H](OC)[C@@H](O)[C@@H](C)C=C(C)[C@@H]1OC(N)=O)C2=O,Potency,[1],inactive
same,Potency,[6],0.235 µM (active)
same,Potency,[3],0.235 µM (active)
same,Potency,[4],0.235 µM (active)
same,Potency,[5],0.0469 µM (active)
same,Potency,[7],0.0935 µM (active)
same,Potency,[8],0.0059 µM (active)
COc1ccc(-n2c(C)c([N+](=O)[O-])c3ccc(O)cc32)cc1,Potency,[1],inactive
same,Potency,[3],16.6 µM (active)
same,Potency,[5],26.4 µM (active)
NC(=O)c1cnc(-c2ccc(C3(N)CCC3)cc2)c(-c2ccccc2)c1,Potency,[1],inactive
same,Potency,[3],inactive
CC1(C)CCC(CN2CCN(c3ccc(C(=O)NS(=O)(=O)c4ccc(NCC5CCOCC5)c([N+](=O)[O-])c4)c(Oc4cnc5[nH]ccc5c4)c3)CC2)=C(c2ccc(Cl)cc2)C1,Potency,[1],inactive
same,Potency,[3],23.5 µM (active)
Cc1ccc(/C=N/NC(=O)c2ccccc2Oc2ccccc2)o1,Potency,[1],inactive
same,Potency,[3],20.9 µM (active)
same,Potency,[5],inactive
COc1ccc(-c2oc3c(CC=C(C)C)c(OC4O[C@H](CO)[C@@H](O)[C@H](O)[C@@H]4O)cc(O)c3c(=O)c2OC2O[C@@H](C)[C@H](O)[C@@H](O)[C@@H]2O)cc1 (stereo not given in full),Potency,[1],inactive
same,Potency,[3],26.4 µM (active)
same,Potency,[5],26.4 µM (active)
CC=C(C)C(=O)O[C@H]1C(C)=C[C@]23C(=O)[C@@H](C=C(CO)[C@@H](O)[C@]12O)[C@H]1[C@@H](C[C@H]3C)C1(C)C,Potency,[1],inactive
same,Potency,[3],8.33 µM (active)
CC1(C)O[C@H]2C[C@@H]3[C@H]4CCC5=CC(=O)C=C[C@]5(C)[C@@]4(F)[C@@H](O)C[C@]3(C)[C@]2(C(=O)CO)O1,Potency,[1],inactive
same,Potency,[3],inactive
CCOC(=O)O[C@]1(C(=O)OCCl)CC[C@@H]2[C@H]3CCC4=CC(=O)C=C[C@]4(C)[C@@H]3[C@@H](O)C[C@@]21C,Potency,[1],inactive
same,Potency,[3],inactive
COc1ccc(-c2coc3cc(O)cc(O)c3c2=O)cc1,Potency,[1],inactive
same,Potency,[3],inactive
same,Potency,[4],inactive
same,Potency,[5],inactive
O=C(Nc1cccc(Br)c1)c1cccc(S(=O)(=O)N2CCCCCC2)c1,Potency,[1],inactive
same,Potency,[3],23.5 µM (active)
CC(C)(Cc1ccc2ccccc2c1)NC[C@@H](O)COc1cccc(Cl)c1C#N,Potency,[1],inactive
same,Potency,[3],16.6 µM (active)
same,Potency,[5],14.8 µM (active)
COc1ccc2c3c1OC1C[C@@H](O)C=C[C@@]31CCN(C)C2 (stereo not given in full),Potency,[1],inactive
same,Potency,[3],20.9 µM (active)
COc1ccc(Cc2ccc(NC(N)=O)cc2)cc1-c1cccc(Cl)c1,Potency,[1],inactive
same,Potency,[3],18.7 µM (active)
same,Potency,[5],23.5 µM (active)
CC(C)=CC[C@@H](O)C1=CC(=O)c2c(O)ccc(O)c2C1=O,Potency,[1],inactive
same,Potency,[3],2.35 µM (active)
CO[C@H]1C=CO[C@@]2(C)Oc3c(C)c(O)c4c(O)c(c5c(c4c3C2=O)NC2(CCN(CC(C)C)CC2)N=5)=NC(=O)C(C)=CC=C[C@H](C)[C@H](O)[C@@H](C)[C@@H](O)[C@@H](C)[C@H](OC(C)=O)[C@H]1C,Potency,[1],inactive
same,Potency,[3],inactive
same,Potency,[5],inactive
Cc1cc(OCCCc2c(C(=O)O)n(Cc3cccnc3)c3c(-c4c(COc5ccc(N6CCN([S+](C)(=O)[O-])CC6)cc5)nn(C)c4C)cccc23)cc(C)c1Cl,Potency,[1],inactive
same,Potency,[3],20.9 µM (active)
same,Potency,[5],23.5 µM (active)
CCOC(=O)C1=C(N)Oc2ccc(Br)cc2C1C(C#N)C(=O)OCC (stereo not given),Potency,[1],inactive
same,Potency,[3],23.5 µM (active)
same,Potency,[5],37.2 µM (active)
NC(=O)[C@@H](CCC(F)(F)F)N(Cc1ccc(-c2ncon2)cc1F)S(=O)(=O)c1ccc(Cl)cc1,Potency,[1],inactive
same,Potency,[3],18.7 µM (active)
same,Potency,[5],14.8 µM (active)
CC(C)OC(=O)CCCC=CC[C@@H]1[C@H](C=C[C@@H](O)COc2cccc(C(F)(F)F)c2)[C@H](O)C[C@@H]1O,Potency,[1],inactive
same,Potency,[6],inactive
same,Potency,[3],16.6 µM (active)
same,Potency,[5],inactive
CC#CCn1c(N2CCC[C@@H](N)C2)nc2c1c(=O)n(Cc1nc(C)c3ccccc3n1)c(=O)n2C,Potency,[1],inactive
same,Potency,[3],26.4 µM (active)
